According to PubChem BioAssay (Tox21):
Results filed as inconclusive are left out. The source made the active and inactive calls. Unless noted, calls come from the whole dose curve.

Experiments:
[1] = Nuclear factor erythroid 2-related factor 2/antioxidant responsive element (Nrf2/ARE) small molecule agonists: qHTS cell viability counter screen in human keratinocytes (AID 1919968; active = well fitted curve in the direction sought with a large enough effect in the repeat runs; an effect the other way counts as inactive or inconclusive; note: nearly all actives have a fitted effect of over 55% in size)
Outline: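 Parallel cytotoxicity read: KeratinoSens HaCaT cells, compound treatment 23 h, viability by CellTiter-Fluor fluorescence 1 h post-reagent.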

[2] = Nuclear factor erythroid 2-related factor 2/antioxidant responsive element (Nrf2/ARE) small molecule agonists: luciferase reporter gene qHTS assay in human keratinocytes (AID 1919969); note: nearly all actives have a fitted effect of over 35% in size
[3] = target: Gonadotropin-releasing hormone receptor (Homo sapiens) (UniProt P30968); assay: Human gonadotropin-releasing hormone receptor (GnRHR) small molecule agonists, calcium flux assay in GnRHR-HEK293 cells (AID 1920063); note: nearly all actives have a fitted effect of over 35% in size
Outline: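 Calcium flux, agonist mode, human GnRHR stably integrated in HEK293; dye 1 h at 37 C before compound; Ex/Em=480/540 kinetic read, 3 min; 15 concentrations, triplicate.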

[4] = target: KiSS-1 receptor (Homo sapiens) (UniProt Q969F8); assay: Human kisspeptin (KISS1R) small molecule agonists, calcium flux assay in KISS1R-HEK293 cells (AID 1920064; active = well fitted curve in the direction sought with a large enough effect in the repeat runs; an effect the other way counts as inactive or inconclusive)
Outline: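 Triplicate 15-concentration series were applied to dye-loaded human KISS1R HEK293 cells, and agonist-evoked calcium fluorescence was captured for 3 min.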

[5] = G protein-coupled receptor (GPCR) small molecule agonists, calcium flux assay: HEK293 wild type cell line counter screen (AID 1920065)
Outline: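 Non-specific calcium responders were flagged by adding DMSO-dissolved compounds to dye-loaded cells and reading 480/540 nm fluorescence each second for 3 min; ATP served as positive control.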

[6] = p53 small molecule agonists, cell-based qHTS assay with human liver microsomes (AID 1963577)
Outline: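 Cells carrying a p53-responsive bla reporter were rested 5 h (37 C, 5% CO2) before compound transfer. Human liver microsomes plus NADPH, 0.5 mg/mL final apiece, supplied metabolism during the 16 h 37 C exposure.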

[7] = p53 small molecule agonists, cell-based qHTS assay with rat liver microsomes (AID 1963578)
Outline: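 Fluorescence from a beta-lactamase reporter under a p53 response element was measured after cells had been incubated 16 h at 37 C with test compound and rat liver microsomes plus NADPH (0.5 mg/mL final each).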

[8] = p53 small molecule agonists, cell-based qHTS assay with human liver microsomes: qHTS cell viability counter screen (AID 1963579); note: nearly all actives have a fitted effect of over 45% in size
Outline: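 Seed p53RE-bla cells at 4,000 per well; incubate 5 h at 37 C; add compound, human liver microsomes and NADPH; incubate 16 h at 37 C; add CellTiter-Glo; after 30 min at room temperature, read luminescence.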

[9] = p53 small molecule agonists, cell-based qHTS assay with rat liver microsomes: qHTS cell viability counter screen (AID 1963580); note: nearly all actives have a fitted effect of over 45% in size
Outline: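 After the beta-lactamase ratio was read, CellTiter-Glo was added to the same wells and luminescence measured at 30 min; cells had been treated 16 h at 37 C with compounds, rat liver microsomes and NADPH (0.5 mg/mL final each).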

[10] = p53 small molecule agonists, cell-based qHTS assay: qHTS cell viability counter screen (AID 1963581); note: nearly all actives have a fitted effect of over 45% in size
Outline: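 Multiplexed with the reporter read, a CellTiter-Glo step (30 min, room temperature) gauges ATP-based viability of HCT-116 p53RE-bla cells after 16 h compound incubation at 37 C.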

[11] = p53 small molecule agonists, cell-based qHTS assay (AID 1963582; active = well fitted activation curve with a large enough effect in the signal ratio in the repeat runs, not every such curve was filed as active; the % refers to the signal ratio)
Outline: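 Beta-lactamase reporter cells (p53RE-bla) treated with compounds for 16 h at 37 C; FRET substrate, 2 h, room temperature; fluorescence intensity.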

[12] = target: 5-hydroxytryptamine receptor 2A (Homo sapiens) (UniProt P28223); assay: 5-hydroxytryptamine receptor 2A (HTR2A) small molecule antagonists, cell-based qHTS assay (AID 1963586); note: nearly all actives have a fitted effect of over 45% in size
Outline: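 CHO cells stably expressing human HTR2A were plated for 18 h at 37 C, then loaded with calcium dye for 1 h. Compounds were preincubated 5 min at room temperature before DOI (4 nM solution) was added. Kinetic fluorescence was read for 3 min.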

[13] = target: 5-hydroxytryptamine receptor 2A (Homo sapiens) (UniProt P28223); assay: 5-hydroxytryptamine receptor 2A (HTR2A) small molecule agonists, cell-based qHTS assay (AID 1963587); note: nearly all actives have a fitted effect of over 30% in size
Outline: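 CHO cells stably expressing human HTR2A, plated 18 h, loaded with calcium dye 1 h at 37 C. Agonist mode: compounds added and intracellular calcium fluorescence recorded kinetically for 2 min at 1 sec intervals.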

[14] = target: Muscarinic acetylcholine receptor M1 (Homo sapiens) (UniProt P11229); assay: Cholinergic receptor muscarinic 1 (CHRM1) small molecule antagonists, cell-based qHTS assay (AID 1963588); note: nearly all actives have a fitted effect of over 40% in size
Outline: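 Compounds were tested at 15 concentrations in three independent runs. Dye-loaded CHRM1-CHO cells were exposed 5 min at room temperature before stimulation by acetylcholine added at 50nM. Intracellular calcium was read kinetically on FDSS for 3 min.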

[15] = target: Muscarinic acetylcholine receptor M1 (Homo sapiens) (UniProt P11229); assay: Cholinergic receptor muscarinic 1 (CHRM1) small molecule agonists, cell-based qHTS assay (AID 1963589); note: nearly all actives have a fitted effect of over 35% in size
Outline: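 qHTS, 15-point titration, 3 independent runs: compounds pin-transferred onto dye-loaded CHRM1-CHO cells (human M1), calcium fluorescence followed every second to detect agonism.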

[16] = cAMP Responsive Elements (CRE) small molecule agonists, cell-based qHTS assay (AID 1963590)
Outline: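 Quantitative HTS for CRE agonists: HEK 293T CRE-bla cells, overnight plating, 3 h compound incubation at 37 C/5% CO2, then 2 h room-temperature LiveBLAzer B/G FRET substrate loading.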

[17] = cAMP Responsive Elements (CRE) small molecule antagonists, cell-based qHTS assay (AID 1963591; active = well fitted inhibition curve with a large enough effect in the signal ratio in the repeat runs, not every such curve was filed as active; the % refers to the signal ratio)
Outline: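 Fluorescence intensity from cleaved LiveBLAzer B/G substrate (2 h, room temperature) quantified CRE-bla activity in HEK 293T cells exposed 3 h to compound with 0.25 uM final NKH477.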

[18] = target: Beta-2 adrenergic receptor (Homo sapiens) (UniProt P07550); assay: Adrenergic beta2 receptor (ADRB2) small molecule antagonists, cell-based qHTS assay (AID 1963592); note: series mostly up to about 92 µM; nearly all actives have a fitted effect of over 50% in size
Outline: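 Assay format: CHO-ADRB2 cells, 18-20hr seeding at 37C/5% CO2, then compound plus 1nM isoproterenol agonist mix for 0.5hr RT. Homogeneous time-resolved fluorescence cAMP detection after 1hr, expressed as 665/615 nm ratio.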

[19] = target: D(2) dopamine receptor (Homo sapiens) (UniProt P14416); assay: Dopamine D2 receptor (DRD2) small molecule agonists, cell-based qHTS assay (AID 1963594); note: nearly all actives have a fitted effect of over 35% in size
Outline: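 HEK293 cells stably expressing human DRD2, pre-treated with PDE inhibitor Ro20-1724 (0.1 mM final) and compound 10 min at room temperature, then stimulated with NKH477 (200nM […]) for 30 min. cAMP read by HTRF (665/620 nm).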

[20] = target: D(2) dopamine receptor (Homo sapiens) (UniProt P14416); assay: Dopamine D2 receptor (DRD2) small molecule antagonists, cell-based qHTS assay (AID 1963595; active = well fitted inhibition curve with a large enough effect in the signal ratio in the repeat runs, with a control signal flat; the % refers to the signal ratio)
Outline: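 Readout: HTRF cAMP, cAMP-d2 competing with cellular cAMP for anti-cAMP cryptate, read after 1 h. Cells: DRD2-HEK293. Conditions: 0.1 mM Ro20-1724, 12 nM quinpirole, 200 nM NKH477, 30 min RT.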

Measured: Potency

Beta-2 adrenergic receptor (Homo sapiens), sequence (P07550 whole entry, looked up): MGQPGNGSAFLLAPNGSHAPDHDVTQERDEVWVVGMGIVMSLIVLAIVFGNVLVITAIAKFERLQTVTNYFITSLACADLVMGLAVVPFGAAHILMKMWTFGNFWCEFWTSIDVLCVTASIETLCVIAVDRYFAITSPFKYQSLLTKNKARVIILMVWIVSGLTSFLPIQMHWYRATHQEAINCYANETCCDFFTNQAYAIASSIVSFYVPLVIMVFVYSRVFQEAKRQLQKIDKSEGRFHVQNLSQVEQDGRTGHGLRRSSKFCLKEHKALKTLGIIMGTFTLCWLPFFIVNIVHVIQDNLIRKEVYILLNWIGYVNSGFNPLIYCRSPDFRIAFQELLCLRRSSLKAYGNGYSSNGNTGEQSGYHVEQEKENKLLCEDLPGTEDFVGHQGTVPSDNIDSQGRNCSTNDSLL
5-hydroxytryptamine receptor 2A (Homo sapiens), sequence (P28223 whole entry, looked up): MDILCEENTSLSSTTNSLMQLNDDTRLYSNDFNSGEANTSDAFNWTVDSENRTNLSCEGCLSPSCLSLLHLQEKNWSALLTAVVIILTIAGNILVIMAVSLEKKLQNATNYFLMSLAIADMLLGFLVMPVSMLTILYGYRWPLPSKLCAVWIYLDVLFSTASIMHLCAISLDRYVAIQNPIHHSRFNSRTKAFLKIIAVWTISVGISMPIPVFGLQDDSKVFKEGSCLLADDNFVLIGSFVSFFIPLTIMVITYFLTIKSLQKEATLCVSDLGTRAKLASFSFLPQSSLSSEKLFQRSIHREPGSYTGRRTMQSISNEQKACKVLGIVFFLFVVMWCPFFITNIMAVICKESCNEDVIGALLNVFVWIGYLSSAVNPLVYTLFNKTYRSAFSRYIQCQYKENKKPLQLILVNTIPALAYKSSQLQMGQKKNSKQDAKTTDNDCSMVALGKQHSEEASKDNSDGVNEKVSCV
Gonadotropin-releasing hormone receptor (Homo sapiens), sequence (P30968 whole entry, looked up): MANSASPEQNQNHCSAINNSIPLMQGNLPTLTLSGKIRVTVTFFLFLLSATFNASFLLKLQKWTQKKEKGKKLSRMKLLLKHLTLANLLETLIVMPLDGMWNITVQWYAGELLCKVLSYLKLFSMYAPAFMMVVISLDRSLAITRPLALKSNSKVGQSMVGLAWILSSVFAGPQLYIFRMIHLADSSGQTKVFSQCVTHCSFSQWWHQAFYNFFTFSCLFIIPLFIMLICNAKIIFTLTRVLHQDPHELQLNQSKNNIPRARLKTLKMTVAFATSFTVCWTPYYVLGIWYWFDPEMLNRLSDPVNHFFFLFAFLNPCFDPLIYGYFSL
Muscarinic acetylcholine receptor M1 (Homo sapiens), sequence (P11229 whole entry, looked up): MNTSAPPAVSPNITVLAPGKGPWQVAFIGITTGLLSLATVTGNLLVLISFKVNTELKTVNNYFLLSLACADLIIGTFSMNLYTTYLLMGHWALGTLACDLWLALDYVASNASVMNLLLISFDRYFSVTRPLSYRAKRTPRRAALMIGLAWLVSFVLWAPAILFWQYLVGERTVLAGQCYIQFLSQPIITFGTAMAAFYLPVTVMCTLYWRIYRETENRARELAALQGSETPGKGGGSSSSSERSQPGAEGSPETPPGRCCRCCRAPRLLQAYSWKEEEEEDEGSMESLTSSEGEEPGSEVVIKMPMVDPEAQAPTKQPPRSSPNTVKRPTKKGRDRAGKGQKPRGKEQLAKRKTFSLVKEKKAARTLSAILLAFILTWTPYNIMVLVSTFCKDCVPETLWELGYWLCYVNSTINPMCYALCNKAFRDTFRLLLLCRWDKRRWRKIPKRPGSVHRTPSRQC
D(2) dopamine receptor (Homo sapiens), sequence (P14416 whole entry, looked up): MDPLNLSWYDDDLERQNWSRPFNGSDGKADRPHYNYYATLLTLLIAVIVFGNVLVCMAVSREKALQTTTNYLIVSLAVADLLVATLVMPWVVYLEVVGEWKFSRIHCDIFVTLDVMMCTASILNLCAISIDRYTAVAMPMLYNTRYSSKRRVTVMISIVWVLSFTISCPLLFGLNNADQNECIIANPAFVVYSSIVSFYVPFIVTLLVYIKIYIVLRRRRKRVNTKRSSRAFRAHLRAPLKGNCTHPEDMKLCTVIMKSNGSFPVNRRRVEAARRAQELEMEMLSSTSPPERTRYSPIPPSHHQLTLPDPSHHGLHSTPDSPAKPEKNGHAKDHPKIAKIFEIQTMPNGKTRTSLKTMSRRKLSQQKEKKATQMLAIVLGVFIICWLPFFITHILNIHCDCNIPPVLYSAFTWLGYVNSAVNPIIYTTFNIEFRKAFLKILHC
KiSS-1 receptor (Homo sapiens), sequence (Q969F8 whole entry, looked up): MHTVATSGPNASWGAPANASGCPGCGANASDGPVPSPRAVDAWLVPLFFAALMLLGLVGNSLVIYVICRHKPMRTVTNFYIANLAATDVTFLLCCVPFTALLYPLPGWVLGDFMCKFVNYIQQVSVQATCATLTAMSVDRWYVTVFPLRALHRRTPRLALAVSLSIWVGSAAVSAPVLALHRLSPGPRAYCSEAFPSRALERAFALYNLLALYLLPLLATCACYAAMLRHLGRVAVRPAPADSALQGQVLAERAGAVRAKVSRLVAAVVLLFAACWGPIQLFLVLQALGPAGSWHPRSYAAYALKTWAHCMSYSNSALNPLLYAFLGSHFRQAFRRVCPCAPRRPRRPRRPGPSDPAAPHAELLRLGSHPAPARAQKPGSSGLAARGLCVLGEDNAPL

Clc1nc(Cl)nc(Cl)n1
inactive: [1] | [2] | [3] | [4] | [5] | [6] | [7] | [8] | [9] | [10] | [11] | [12] | [13] | [14] | [15] | [16] | [17] | [18] | [19] | [20]

ClCc1ccccc1
inactive: [1] | [2] | [3] | [4] | [5] | [6] | [7] | [8] | [9] | [10] | [11] | [12] | [13] | [14] | [15] | [16] | [17] | [18] | [19] | [20]

COc1nc(C)nc(NC(=O)NS(=O)(=O)c2ccccc2Cl)n1
inactive: [1] | [2] | [3] | [4] | [5] | [6] | [7] | [8] | [9] | [10] | [11] | [12] | [13] | [14] | [15] | [16] | [17] | [18] | [19] | [20]

O=C(O)C(F)(F)C(F)(F)C(F)(F)C(F)(F)C(F)(F)C(F)(F)C(F)(F)C(F)(F)C(F)(F)C(F)(F)F
inactive: [1] | [2] | [3] | [4] | [5] | [6] | [7] | [8] | [9] | [10] | [11] | [12] | [13] | [14] | [15] | [16] | [17] | [18] | [19]

CCc1cc(C)cc(CC)c1-c1c(OC(=O)C(C)(C)C)n2n(c1=O)CCOCC2
inactive: [1] | [2] | [3] | [4] | [5] | [6] | [7] | [8] | [9] | [10] | [11] | [12] | [13] | [14] | [15] | [16] | [17] | [18] | [19]

ClC(Cl)(Cl)C(Cl)(Cl)Cl
inactive: [1] | [2] | [3] | [4] | [5] | [6] | [7] | [8] | [9] | [10] | [11] | [12] | [13] | [14] | [15] | [16] | [17] | [18] | [19] | [20]

CC(C)OC(=O)Nc1ccccc1
inactive: [1] | [2] | [3] | [4] | [5] | [6] | [7] | [8] | [9] | [10] | [11] | [12] | [13] | [14] | [15] | [16] | [17] | [18] | [19] | [20]
